# TRHR enhancer: qHTS for Small Molecule Agonists and Allosteric Enhancers of Human TRH Receptor: Primary Screen for Enhancers. Thyrotropin-releasing hormone receptor (Homo sapiens), P34981. TRHR cells, fluo-8 calcium fluorescence, EC20 TRH enhancement. enhancement, % at 2 µM. 0.66% of 360,000 active; in the data active = enhancement above about 30%; note: 0% is about no effect
#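 Enhancer read-out: after compound pinning and an initial kinetic agonist-mode read, an EC20 of TRH (10 nM final) was injected and fluo-8 calcium signal (Ex 480/Em 530) followed at 1 s/cycle for 100 cycles in TRHR-expressing cells.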
# D1 antagonist: Antagonist of Human D 1 Dopamine Receptor: qHTS | HEK293 TREx D1 cells, calcium flux, dopamine EC80; hits give low values | 3.2% of 360,000 active | AID 504652, 2011 | D(1A) dopamine receptor (Homo sapiens), P21728 | activity change, negative = inhibition, % at 10 µM; in the data active = activity change below about -30%; note: % is set by controls: 0 for no effect and ±100 for the full control effect
# Target sequence (P21728 whole entry, looked up): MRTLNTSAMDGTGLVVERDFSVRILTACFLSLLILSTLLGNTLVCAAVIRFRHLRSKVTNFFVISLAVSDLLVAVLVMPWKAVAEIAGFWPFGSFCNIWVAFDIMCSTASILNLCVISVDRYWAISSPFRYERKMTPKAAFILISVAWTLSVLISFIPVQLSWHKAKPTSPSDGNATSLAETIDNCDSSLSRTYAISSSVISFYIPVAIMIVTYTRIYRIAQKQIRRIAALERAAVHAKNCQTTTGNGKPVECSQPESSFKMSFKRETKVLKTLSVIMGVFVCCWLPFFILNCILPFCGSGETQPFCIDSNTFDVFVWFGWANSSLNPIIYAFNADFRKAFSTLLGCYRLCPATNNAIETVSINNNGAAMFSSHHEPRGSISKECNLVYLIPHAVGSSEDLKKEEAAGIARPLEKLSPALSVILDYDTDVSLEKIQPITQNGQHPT
#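 Tetracycline-induced HEK293 T-REx cells with force-coupled D1 receptor were loaded with a no-wash calcium dye. Compound was added after a 10 s baseline and read kinetically for 180 s; EC80 dopamine was then added and calcium flux followed another 180 s.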
# D1 agonist: Allosteric Agonists of the Human D1 Dopamine Receptor: qHTS; D(1A) dopamine receptor (Homo sapiens), P21728; HEK293 T-REx D1 cells, calcium flux, agonist mode; activation, % at 2 µM; 1% of 360,000 active; note: 0% is about no effect
#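 Agonism was scored from calcium flux recorded over 180 s (1 read/s) after pintool compound addition, following a 10-cycle baseline. Cells were inducible force-coupled HEK293 TREx D1, plated overnight at 30 C and loaded with no-wash calcium dye.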
# D1 PAM: Potentiators of Human D1 Dopamine Receptor: qHTS | D(1A) dopamine receptor (Homo sapiens), P21728 | HEK293 TREx D1 cells, calcium flux, dopamine EC20 potentiation | potentiation, % at 10 µM | 0.036% of 360,000 active | AID 504651, 2011; in the data active = potentiation above about 30%; note: 0% is about no effect
# TRHR agonist: qHTS for Small Molecule Agonists and Allosteric Enhancers of Human TRH Receptor: Primary Screen for Agonists. activation, % at 2 µM. Thyrotropin-releasing hormone receptor (Homo sapiens), P34981. TRHR cells, calcium flux fluo-8, FDSS agonist mode. 0.18% of 360,000 active; note: 0% is about no effect
#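 Read-out: compound-evoked intracellular calcium rise in TRHR cells, fluo-8 dye, kinetic FDSS fluorescence at 1 s/cycle following a 10-cycle baseline. Cells cultured overnight before dye loading (30 min–1.5 h, RT).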
# An asterisk follows results filed as active; · = not tested or not shown. This is a sample that favours compounds with a hit; in the whole collection about 4.7% have one here. Cut-off read from the data, not from the text of the source, unless noted: active = activation above about 30%; inactive = the rest.
SMILES,TRHR enhancer,D1 antagonist,D1 agonist,D1 PAM,TRHR agonist
Cc1ccccc1OCc1ccc(-c2nc(C#N)c(NCc3cccnc3)o2)o1,-16,-17,-1,-2,1
COC(=O)c1cn(NC(=O)/C=C/c2cccc(OC)c2OC)c(=O)c2ccccc12,-2,1,1,-7,0
COc1ccc(C)cc1N(CC(=O)NCCSCc1ccco1)S(=O)(=O)c1ccc(C)cc1,33*,-8,26,-4,0
O=C1CC(SC2=NCCS2)C(=O)N1c1ccc(Cl)cc1 (configuration not stated),-4,5,4,-5,0
Cc1cc2c(cc1C)NC(c1c(C)n(C)n(-c3ccccc3)c1=O)C1=C(CC(C)(C)CC1=O)N2 (configuration not stated),1,9,81*,-4,43*
Cc1cccc(C(=O)NCCc2ccc(S(N)(=O)=O)cc2)c1[N+](=O)[O-],8,7,0,0,0
CCn1c(CNC(=O)c2ccc(OC)cc2)nnc1SCC(=O)Nc1ccc(OC)cc1,5,-6,1,2,1
O=[S+]([O-])(/C=C/c1nc(Nc2cc(F)cc(F)c2)c2ncn(CC(F)F)c2n1)c1ccccc1,-1,4,0,3,0
COc1cc(/C=N/N2CCOCC2)ccc1OC(=O)c1ccco1,3,-14,8,-3,0
O=C(Nc1ccc(Oc2cccnc2)cc1)C1CCN(Cc2ccc(F)cc2)CC1,5,-25,36*,-3,3
C1CCC(C(CC2CCCCN2)C2CCCCC2)CC1 (configuration not stated),26,67,136*,13,2
O=C(CN1C(=O)/C(=C\c2cccc(Cl)c2)Sc2ccccc21)NCCCN1CCOCC1,1,-84*,53*,-17,-1
c1ccc(-c2cn(-c3ccccc3)c3[n+]2CCS3)cc1,4,23,6,-2,0
CCOc1cc(CNc2ccc(O)cc2)ccc1OCc1ccc(Cl)cc1,8,-30*,2,-7,0
C/C(=C\C(=O)c1ccc(Br)cc1)NCc1ccccc1,7,-15,1,-4,1
Nc1nonc1-n1nnc(C(=O)N/N=C/c2cccs2)c1-c1ccc2c(c1)OCO2,14,25,102*,5,6
COc1cc(CNCCO)cc(Br)c1OCc1ccccc1Cl,2,9,69*,5,1
CCc1ccc(NC(=O)C(=O)NCC(c2cccnc2)N2CCN(c3ccc(F)cc3)CC2)cc1 (configuration not stated),10,-11,15,-2,0
CS(=O)(=O)/C(C#N)=C/c1cccn1S(=O)(=O)c1ccccc1,0,-16,3,-4,0
Clc1ccc(OCCCCN2CCCCC2)cc1,-2,-39*,26,-5,0
CC(C)n1cnnc1SCC(=O)NC(=O)c1ccccc1,1,2,3,-8,0
O=C1CC(c2ccco2)Cc2nc(Nc3ccc(F)cc3)ncc21 (configuration not stated),3,-15,2,-2,-1
CC(OC(=O)C(C)N1C(=O)C2C3C=CC(C4CC34)C2C1=O)C(=O)c1ccccc1 (configuration not stated),15,-38*,10,2,1
COCCCN(C(=O)CCSc1ccc(F)cc1)c1c(N)n(Cc2ccccc2)c(=O)[nH]c1=O,-3,0,0,-5,0
Oc1ccc(/C=C/c2ccc3ccccc3n2)cc1,1,9,2,-5,0
SMILES,TRHR enhancer,D1 antagonist,D1 agonist,D1 PAM,TRHR agonist
Cc1ccc(S(=O)(=O)N2CCN(C(=O)CSc3ccc(Cl)cc3)CC2)cc1,-1,-17,1,-4,0
COc1ccc(OC)c(NC(=O)c2nnn(Cc3ccccc3C)c2N)c1,2,-52*,2,3,-1
COc1ccccc1CNC(=O)COc1ccccc1OC,-3,11,4,-2,0
CCc1c(C)sc2c1CCN(C(=O)Nc1cc(OC)c(OC)c(OC)c1)C2c1ccccc1 (configuration not stated),0,-40*,2,7,0
Nc1nonc1C(=O)NCCNCc1c(OCc2ccccc2F)ccc2ccccc12,1,-45*,11,-9,0
Oc1ccccc1-c1nnc(-c2ccc(C(F)(F)F)cc2)o1,4,-13,5,-3,0
CSc1cccc(NC(=S)NCCCN2CCN(c3ccc(F)cc3)CC2)c1,-8,-76*,11,-5,1
CN(C)c1ccc(/C=N/NC(=S)NCc2ccccc2)cc1,-4,-83*,1,0,0
O=c1c2ccccc2[nH]c(=S)n1CCCN1CCN(c2ccccc2F)CC1,7,-75*,4,-32,0
CC1=C(C(N)=O)C(c2ccc(C)cc2)n2nc(SCc3ccccc3F)nc2N1 (configuration not stated),-5,2,-2,1,0
Cc1ccc(S(=O)(=O)N2CCC(C(=O)NCc3ccccc3CN3CCCC3)CC2)cc1C,1,-35*,7,-13,0
Cc1cccc(NC(=O)CN2C(=O)C(c3ccc(F)cc3)=NC23CCCCCC3)c1C,2,-12,2,-1,1
CC(C)N=C(NC#N)SCc1ccc(Br)cc1,3,-4,2,-3,-1
COc1ccc2c(c1)c1c(c(=O)n(-c3ccccc3C)c(=O)n1CC(=O)NCc1ccc(C)cc1)n2C,-5,-4,-1,-1,1
COc1ccc(N(Cc2cccs2)C(=O)c2ccc(OCC(C)C)cc2)cc1,19,3,34*,3,0
CCCCNC(=O)C1CC(c2cccc(F)c2)=NO1 (configuration not stated),4,-45*,5,8,0
CCCN1C2CCCC1CC(NC(=O)c1ccccc1OCC)C2 (configuration not stated),11,-81*,1,-2,-1
Cc1cc2oc(C(=O)Nc3cccc(-c4nc5ccccc5o4)c3)c(C)c2cc1C,3,-4,54*,-1,-1
CCOC(=O)C1=C(C)NC(=O)CC1c1ccccc1OC (configuration not stated),7,4,2,-7,-1
C/C(=N\NC(=O)c1ccco1)c1ccc(C(=O)O)s1,-2,7,5,3,0
CCOC(=O)N1CCN(S(=O)(=O)/C=C/c2ccccc2)CC1,-4,10,1,-8,0
Cc1nc(/C=C/c2ccccc2)[nH]c(=O)c1-c1ccccc1,-2,-43*,-1,-4,1
COc1ccc(NS(=O)(=O)c2ccc(C(=O)N(C)Cc3cccs3)cc2)cc1,5,-35*,60*,2,5

# Screening results: PubChem, National Center for Advancing Translational Sciences (NCATS)
